Measurements reported in PubChem BioAssay (EPA / NIEHS).
A structure can be active in one record and inactive in another. Activity calls are given as the source filed them. The calls were made as follows: active = hit-call score of the fitted dose curve at least 0.9, where 1 is the maximum; inactive = score below 0.9.

Legend:
[1] = APR_HepG2_P-H2AX_72hr: Apredica 72-hour HepG2 Assay for H2AX Phosphorylation (AID 2282916); conditions: imaging, actives raise or lower the signal;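 also: phospho-histone H2A.x immunostain intensity per cell marking DNA damage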
Summary of the method: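 Human hepatoma HepG2 cells are dosed across ten concentrations (0.39 to 200 uM, 0.5% v/v DMSO) and incubated 72 hr. Phospho-histone H2A.x is then detected by antibody staining alongside c-Jun and Hoechst, and quantified by automated fluorescence imaging.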

[2] = APR_HepG2_MitoMembPot_72hr: Apredica 72-hour HepG2 Assay for Mitochondrial Membrane Potential (AID 2282917); conditions: imaging, actives raise or lower the signal
Summary of the method: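 HepG2 cells dosed 72 hr with compound at 0.39–200 uM in duplicate, 0.5% v/v DMSO final. Mitochondria stained with 250 nM MitoTracker Red CMXRos for 30 min before formaldehyde fixation, imaged by high-content fluorescence; bidirectional fit versus DMSO.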

[3] = APR_HepG2_MitoticArrest_72hr: Apredica 72-hour HepG2 Assay for Mitotic Arrest (AID 2282918); conditions: high-content imaging, actives raise or lower the signal
Summary of the method: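 Read-out is phospho-histone H3 immunofluorescence with Hoechst nuclear segmentation, imaged at 20x. Human HepG2 liver cells received ten concentrations (0.39–200 uM, final DMSO 0.5% v/v) for 72 hr before fixation. Gain or loss of signal was fitted relative to DMSO.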

[4] = APR_HepG2_MicrotubuleCSK_72hr: Apredica 72-hour HepG2 Assay for Microtubule CSK Stabilty (AID 2282919); conditions: HepG2 microtubule cytoskeleton, high-content imaging, actives raise or lower the signal
Summary of the method: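 HepG2, 72 hr cmpd exposure, 0.39–200 uM (10 pts, duplicate), 0.5% DMSO. 3.7% formaldehyde fix, 0.5% Triton perm, anti-alpha-tubulin/Cy5 plus Hoechst. HCS fluorescence intensity; bidirectional fit vs DMSO baseline; taxol as positive control.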

[5] = APR_HepG2_P-H2AX_24hr: Apredica 24-hour HepG2 Assay for H2AX Phosphorylation (AID 2282920); conditions: high-content imaging, actives raise or lower the signal
Summary of the method: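 HepG2, 24 hr, cpd 0.39–200 uM (10 conc, duplicate), DMSO 0.5% v/v final. Fix 3.7% formaldehyde, Triton X-100 permeabilize, anti-phospho-H2A.x 1:200 + Hoechst 2 ug/mL. Imaged, bidirectional fit vs DMSO.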

[6] = APR_HepG2_StressKinase_72hr: Apredica 72-hour HepG2 Assay for Stress Kinase (AID 2282921); conditions: HepG2 stress kinase (phospho-c-Jun) imaging, actives raise or lower the signal
Summary of the method: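 After a 72 h compound treatment spanning 0.39 to 200 uM, formaldehyde-fixed cells are labelled for phosphorylated c-Jun and nuclei, imaged by automated fluorescence microscopy, and activity is fitted in both directions relative to DMSO controls.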

[7] = APR_HepG2_StressKinase_24hr: Apredica 24-hour HepG2 Assay for Stress Kinase (AID 2282922); conditions: HepG2 stress kinase (phospho-c-Jun) imaging, actives raise or lower the signal
Summary of the method: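 Read-out: phospho-c-Jun immunofluorescence (Cy3 secondary) quantified by high-content imaging at 20x, nuclei defined by Hoechst 33342. Human HepG2 liver cells dosed 24 hr, 0.39–200 uM, DMSO 0.5% v/v; gain or loss of signal fitted relative to DMSO.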

[8] = APR_HepG2_MitoMass_72hr: Apredica 72-hour HepG2 Assay for Mitochondrial Mass (AID 2282924); conditions: high-content imaging, actives raise or lower the signal;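 also: MitoTracker Red CMXRos stain intensity per cell imaged as mitochondrial mass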
Summary of the method: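 Read-out: MitoTracker Red fluorescence intensity from automated imaging (20x, six fields per well) in human HepG2 liver cells. Dosing ran 72 hr, 0.39–200 uM, 0.5% DMSO; bidirectional curve fitting versus DMSO baseline.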

[9] = APR_HepG2_NuclearSize_72hr: Apredica 72-hour HepG2 Assay for Nuclear Size (AID 2282925); conditions: high-content imaging, actives raise or lower the signal
Summary of the method: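 Read-out: nuclear diameter from Hoechst 33342 images (ArrayScan, 20x, six fields/well), via cell-cycle image analysis. HepG2 were dosed 0.39–200 uM for 72 hr in 0.5% DMSO. Bidirectional fit relative to DMSO.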

[10] = ATG_CRE_CIS: Attagene CIS-FACTORIAL HepG2 Assay for human cAMP Responsive Element (CRE) binding protein 3 (AID 2282926); conditions: HepG2 CRE cis-reporter, Attagene multiplexed mRNA; actives raise or lower the signal
Summary of the method: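 Assay format: transient reporter transfection of HepG2, 24 h treatment, total RNA isolation with DNase I step. Reporter abundance read by fluorescence after PCR and capillary separation; DMSO-normalised gain or loss fitting.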

[11] = target: CCAAT/enhancer-binding protein beta (Homo sapiens) (UniProt P17676); experiment: ATG_C_EBP_CIS: Attagene CIS-FACTORIAL HepG2 Assay for human CCAAT/Enhancer Binding Protein (C/EBP) beta (AID 2282927); conditions: HepG2 Attagene cis-factorial transcription factor reporter; actives raise or lower the signal
Summary of the method: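 Transiently transfected HepG2 (MRTU library, endogenous TF-driven promoters); 24 h dosing; total RNA → oligo(dT) RT → PCR → 6-FAM primer extension → HpaI digest → CE; fit bidirectionally vs DMSO.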

[12] = ATG_CMV_CIS: Attagene CIS-FACTORIAL HepG2 Assay for human CMV (Internal Marker) (AID 2282928); conditions: HepG2 CMV promoter reporter, transcription factor profiling; actives raise or lower the signal;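 also: endpoint acts as a background internal control marker rather than a target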
Summary of the method: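 Fluorescence intensity of RT-PCR-derived reporter fragments, resolved by capillary electrophoresis, gives the signal. HepG2 liver cells bearing transfected cis-element reporters were treated 24 h; activity in either direction was fit relative to DMSO-treated controls.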

[13] = ATG_DR4_LXR_CIS: Attagene CIS-FACTORIAL HepG2 Assay for human Liver X Receptor (LXR), DR4 submotif (AID 2282929); conditions: HepG2 Attagene DR4 cis-reporter, mRNA transcription; actives raise or lower the signal
Summary of the method: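 Measures endogenous transcription factor activity via a DR4-driven reporter transcript in human HepG2 cells. Compounds incubated 24 h; mRNA quantified by RT-PCR and capillary electrophoresis, analysed as gain or loss of signal versus DMSO.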

[14] = target: Aryl hydrocarbon receptor (Homo sapiens) (UniProt P35869); experiment: ATG_Ahr_CIS: Attagene CIS-FACTORIAL HepG2 Assay for human Aryl Hydrocarbon Receptor (Ahr) (AID 2282930); conditions: HepG2 AhR cis-factorial reporter transcription; actives raise or lower the signal
Summary of the method: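 Read-out: reporter mRNA quantified by RT-PCR with fluorescent primer extension and capillary electrophoresis. Human HepG2 liver cells carried transfected cis-promoter reporter units and were exposed to chemical for 24 h; gain or loss fitted relative to DMSO.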

[15] = ATG_AP_2_CIS: Attagene CIS-FACTORIAL HepG2 Assay for human Activator Protein 2 (AP-2) (AID 2282932); conditions: HepG2 AP-2 cis-reporter, Attagene transcription factor profiling; actives raise or lower the signal
Summary of the method: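 Liver-derived HepG2 line, cis-reporter system measuring endogenous factors; 24 h dosing; reporter mRNA detected by fluorescent RT-PCR and capillary electrophoresis.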

[16] = ATG_BRE_CIS: Attagene CIS-FACTORIAL HepG2 Assay for human Bone Morphogenetic Protein (BMP) Response Element (BRE) (AID 2282933); conditions: HepG2 BMP response element reporter, Attagene transcription factor profiling; actives raise or lower the signal
Summary of the method: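 Endogenous transcription factor activity at a BMP response element was monitored in transfected HepG2 cells 24 h after dosing. Fluorescent RT-PCR products were resolved by capillary electrophoresis, and activity was fitted in both directions versus DMSO.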

[17] = target: Retinoic acid receptor alpha (Homo sapiens) (UniProt P10276); experiment: ATG_DR5_RAR_CIS: Attagene CIS-FACTORIAL HepG2 Assay for human Retinoic Acid Receptor Alpha (RARE), DR5 submotif (AID 2282934); conditions: HepG2 Attagene cis-factorial RARE DR5 reporter, mRNA; actives raise or lower the signal
Summary of the method: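 Read-out: DR5-driven reporter transcript measured by RT-PCR, 6-FAM primer extension, HpaI digest and capillary electrophoresis. Human HepG2 liver cells carry transiently transfected cis-element reporter constructs; dosing lasts 24 h. Gain or loss of signal fitted against DMSO baseline.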

[18] = target: Transcription factor E2F1 (Homo sapiens) (UniProt Q01094); experiment: ATG_E2F_CIS: Attagene CIS-FACTORIAL HepG2 Assay for human E2F Transcription Factor 1 (AID 2282935); conditions: HepG2 Attagene cis-reporter, E2F reporter RNA transcripts; actives raise or lower the signal
Summary of the method: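 Liver-derived HepG2 cells expressing transfected promoter-driven reporter units received test chemical for 24 hours. Signal gains or losses were fitted bidirectionally against DMSO.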

[19] = APR_HepG2_p53Act_72hr: Apredica 72-hour HepG2 Assay for p53 Activation (AID 2282923); conditions: high-content imaging, actives raise or lower the signal;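 also: average cellular p53 protein immunofluorescence intensity in HepG2 cells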
Summary of the method: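 Imaging-based endpoint: after 72 hr compound exposure (up to 200 uM, 0.5% DMSO), fixed and permeabilized monolayers were labelled with anti-p53 antibody and imaged; signal change in either direction was fitted relative to DMSO controls.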

[20] = ATG_AP_1_CIS: Attagene CIS-FACTORIAL HepG2 Assay for human Activator Protein 1 (AP-1) (AID 2282931); conditions: HepG2 Attagene cis-factorial AP-1 reporter mRNA; actives raise or lower the signal
Summary of the method: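 Bidirectional concentration-response fitting against DMSO controls. Underlying signal: reporter mRNA from cis-promoter constructs in transiently transfected HepG2, measured after 24 h by RT-PCR and capillary electrophoresis.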

Measured: AC50

Transcription factor E2F1 (Homo sapiens), sequence (Q01094 whole entry, looked up): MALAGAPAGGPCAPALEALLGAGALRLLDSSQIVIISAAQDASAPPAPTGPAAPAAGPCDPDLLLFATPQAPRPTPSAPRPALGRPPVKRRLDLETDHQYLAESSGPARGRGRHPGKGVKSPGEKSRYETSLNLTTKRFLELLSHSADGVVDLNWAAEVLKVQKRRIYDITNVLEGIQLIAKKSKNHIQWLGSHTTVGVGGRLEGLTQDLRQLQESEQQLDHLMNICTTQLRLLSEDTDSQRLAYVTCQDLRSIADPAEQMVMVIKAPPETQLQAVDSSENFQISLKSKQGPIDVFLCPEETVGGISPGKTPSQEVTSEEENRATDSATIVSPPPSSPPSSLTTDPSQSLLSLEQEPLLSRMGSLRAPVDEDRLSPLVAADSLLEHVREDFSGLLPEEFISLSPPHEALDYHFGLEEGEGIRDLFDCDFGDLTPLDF
Aryl hydrocarbon receptor (Homo sapiens), sequence (P35869 whole entry, looked up): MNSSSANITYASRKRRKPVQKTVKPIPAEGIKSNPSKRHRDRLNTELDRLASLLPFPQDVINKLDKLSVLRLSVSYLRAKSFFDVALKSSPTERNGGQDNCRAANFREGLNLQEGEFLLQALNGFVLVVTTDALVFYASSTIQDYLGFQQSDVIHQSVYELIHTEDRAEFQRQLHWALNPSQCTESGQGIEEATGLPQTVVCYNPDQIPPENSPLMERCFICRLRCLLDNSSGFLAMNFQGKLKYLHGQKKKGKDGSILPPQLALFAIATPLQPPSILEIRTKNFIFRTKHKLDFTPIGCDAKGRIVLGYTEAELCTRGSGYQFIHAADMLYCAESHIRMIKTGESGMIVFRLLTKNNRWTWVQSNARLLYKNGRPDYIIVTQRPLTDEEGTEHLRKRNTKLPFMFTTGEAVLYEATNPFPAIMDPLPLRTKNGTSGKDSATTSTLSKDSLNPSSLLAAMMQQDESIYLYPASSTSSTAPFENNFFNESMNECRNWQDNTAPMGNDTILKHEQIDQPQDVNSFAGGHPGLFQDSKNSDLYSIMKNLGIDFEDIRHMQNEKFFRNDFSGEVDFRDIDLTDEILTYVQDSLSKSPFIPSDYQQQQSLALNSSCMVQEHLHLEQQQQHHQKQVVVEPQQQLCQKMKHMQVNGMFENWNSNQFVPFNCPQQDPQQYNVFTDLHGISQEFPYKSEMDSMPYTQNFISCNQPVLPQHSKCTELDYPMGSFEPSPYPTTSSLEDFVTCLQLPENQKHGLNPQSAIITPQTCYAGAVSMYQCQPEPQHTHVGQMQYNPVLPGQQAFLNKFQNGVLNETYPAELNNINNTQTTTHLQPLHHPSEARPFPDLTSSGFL
Retinoic acid receptor alpha (Homo sapiens), sequence (P10276 whole entry, looked up): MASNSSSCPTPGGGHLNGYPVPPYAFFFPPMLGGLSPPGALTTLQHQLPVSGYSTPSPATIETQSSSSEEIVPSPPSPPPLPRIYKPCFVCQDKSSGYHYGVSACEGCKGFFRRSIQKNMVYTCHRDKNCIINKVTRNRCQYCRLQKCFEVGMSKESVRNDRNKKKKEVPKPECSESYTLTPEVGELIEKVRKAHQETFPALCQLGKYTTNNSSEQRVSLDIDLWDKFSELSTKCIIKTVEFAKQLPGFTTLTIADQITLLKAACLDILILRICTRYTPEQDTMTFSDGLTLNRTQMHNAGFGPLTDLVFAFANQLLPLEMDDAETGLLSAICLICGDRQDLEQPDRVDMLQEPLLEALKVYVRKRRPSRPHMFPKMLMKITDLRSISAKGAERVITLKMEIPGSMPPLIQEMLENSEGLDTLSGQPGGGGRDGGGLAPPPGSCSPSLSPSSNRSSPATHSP
CCAAT/enhancer-binding protein beta (Homo sapiens), sequence (P17676 whole entry, looked up): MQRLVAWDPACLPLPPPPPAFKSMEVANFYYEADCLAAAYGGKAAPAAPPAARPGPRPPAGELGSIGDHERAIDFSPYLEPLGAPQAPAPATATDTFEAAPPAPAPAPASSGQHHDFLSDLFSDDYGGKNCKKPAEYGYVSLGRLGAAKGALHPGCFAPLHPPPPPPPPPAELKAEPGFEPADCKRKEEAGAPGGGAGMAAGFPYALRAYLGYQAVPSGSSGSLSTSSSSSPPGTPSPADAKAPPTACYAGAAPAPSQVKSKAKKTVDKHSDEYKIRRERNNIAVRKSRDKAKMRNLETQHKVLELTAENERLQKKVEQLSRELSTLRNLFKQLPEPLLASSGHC

O=[N+]([O-])c1cc(C(F)(F)F)c(Cl)c([N+](=O)[O-])c1Nc1ncc(C(F)(F)F)cc1Cl
active: [1] 1.13 µM | [3] 0.767 µM | [4] 100 µM | [11] 7.85 µM | [13] 11.1 µM | [14] 19.1 µM | [16] 2.63 µM | [18] 9.39 µM
inactive: [2] | [5] | [6] | [7] | [8] | [9] | [10] | [11] | [12] | [13] | [14] | [15] | [16] | [17] | [18]

O=c1ccc(=O)[nH][nH]1
inactive: [1] | [2] | [3] | [4] | [5] | [6] | [7] | [19] | [8] | [9] | [10] | [11] | [12] | [13] | [14] | [16] | [18]

CCc1cccc(C)c1N(C(=O)CCl)C(C)COC (stereo unspecified)
active: [1] 87.6 µM | [3] 82.6 µM | [4] 62.4 µM | [13] 32.1 µM
inactive: [2] | [5] | [6] | [7] | [19] | [8] | [9] | [10] | [11] | [12] | [14] | [15] | [16] | [17] | [18]

CON=C(C(=O)OC)c1ccccc1CON=C(C)c1cccc(C(F)(F)F)c1
active: [4] 0.309 µM | [11] 66.7 µM | [13] 24 µM | [16] 25 µM
inactive: [1] | [2] | [3] | [5] | [6] | [7] | [19] | [8] | [9] | [10] | [12] | [14] | [15] | [17] | [18]

CNc1cnn(-c2cccc(C(F)(F)F)c2)c(=O)c1Cl
active: [10] 19.7 µM | [20] 29.5 µM | [16] 17.8 µM
inactive: [1] | [2] | [3] | [4] | [5] | [6] | [7] | [19] | [8] | [9] | [11] | [12] | [13] | [14] | [17] | [18]

COP(=O)(OC)OC(Br)C(Cl)(Cl)Br (stereo unspecified)
inactive: [1] | [2] | [3] | [4] | [6] | [8] | [9] | [10] | [11] | [12] | [13] | [14] | [16] | [17] | [18]
active: [5] 33.4 µM | [7] 32.5 µM

CCOP(=S)(OCC)SCCSCC
inactive: [1] | [2] | [3] | [4] | [5] | [6] | [19] | [8] | [9] | [10] | [11] | [12] | [13] | [14] | [20] | [15] | [16] | [17] | [18]

CC(=NC#N)N(C)Cc1ccc(Cl)nc1
inactive: [1] | [2] | [3] | [4] | [5] | [6] | [7] | [19] | [8] | [9] | [10] | [11] | [12] | [13] | [14] | [15] | [16] | [17] | [18]

CC(COc1ccc(Oc2ccccc2)cc1)Oc1ccccn1 (stereo unspecified)
active: [4] 82.3 µM | [11] 13.4 µM
inactive: [1] | [2] | [3] | [5] | [6] | [7] | [19] | [8] | [9] | [10] | [12] | [13] | [14] | [15] | [16] | [17] | [18]
